Test [1] concerns the target Cell division control protein 42 homolog (Homo sapiens) (UniProt P60953). Description: activated mutant Cdc42 GTP-binding inhibitors, dose response, biochemical, multiplex bead flow cytometry, Bodipy-FL-GTP (AID 1333;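 active = fitted half-maximal concentration within the tested dose range, moderate curve steepness, a statistically real signal drop, and little compound fluorescence or tag-binding interference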). (A flow cytometer gives signals particle by particle.)
Test [2] has the same target. The test can be described thus: wildtype Cdc42 GTP-binding inhibitors, dose response, biochemical, multiplex bead flow cytometry, Bodipy-FL-GTP (AID 1334). The conditions noted are these: bead-based flow cytometry, Bodipy-FL-GTP binding to GST-Cdc42; at 100 µM (top of the series) unless noted.
Test [3] deals with GTPase HRas (Homo sapiens) (UniProt P01112). The test can be described thus: inhibitors of GTP binding to wildtype Ras, dose response, biochemical, multiplex bead flow cytometry (AID 1335;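 active = fitted half-maximal concentration within 10 nM to 100 µM, steepness 0.5 to 2, significant signal drop, low assay interference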). To be noted: bead-based flow cytometry, Bodipy-GTP binding to GST-Ras; at 100 µM (top of the series) unless noted.
Sequence of GTPase HRas (Homo sapiens) (P01112 whole entry, looked up): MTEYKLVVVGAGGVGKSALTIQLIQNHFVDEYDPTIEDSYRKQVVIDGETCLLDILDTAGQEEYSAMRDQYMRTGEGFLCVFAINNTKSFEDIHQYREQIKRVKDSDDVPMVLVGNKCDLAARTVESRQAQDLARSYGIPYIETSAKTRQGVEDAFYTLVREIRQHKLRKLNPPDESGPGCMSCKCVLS
Test [4] relates to Ras-related protein Rab-7a (dog), GTP binding. Description: Rab7 GTP binding inhibitors, potency, dose response, biochemical, wildtype, multiplex bead flow cytometry (AID 1336; call rule not given here).
Test [5] has as its target Ras-related C3 botulinum toxin substrate 1 (Homo sapiens) (UniProt P63000). The test can be described thus: wildtype Rac1 GTP binding inhibitors, dose response, biochemical, multiplex bead flow cytometry (AID 1340;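 active = dose curve with midpoint inside tested range, moderate steepness, plateau gap beyond fit error, low compound glow and bead-link interference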). To be noted: GST-Rac1 beads, Bodipy-FL-GTP binding; at 100 µM (top of the series) unless noted.
Test [6] has as its target GTPase HRas (Homo sapiens) (UniProt P01112). The test can be described thus: activated Ras mutant GTP binding inhibitors, dose response, biochemical, multiplex bead flow cytometry (AID 1341;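 active = dose-response curve with midpoint inside the tested range, moderate steepness, significant amplitude and little compound fluorescence or bead-attachment interference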;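 note: GST-tagged constitutively activated Ras mutant immobilized on beads and multiplexed with other GTPases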).

For part of these data: Entries with a potency or affinity are not part of this list. The source made the active and inactive calls.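 Rule for the calls, unless noted: active = fitted half-maximal concentration within the tested range, moderate curve steepness, significant signal drop, and little compound fluorescence or bead-linkage interference; inactive = the rest.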

Sequence of Cell division control protein 42 homolog (Homo sapiens) (P60953 whole entry, looked up): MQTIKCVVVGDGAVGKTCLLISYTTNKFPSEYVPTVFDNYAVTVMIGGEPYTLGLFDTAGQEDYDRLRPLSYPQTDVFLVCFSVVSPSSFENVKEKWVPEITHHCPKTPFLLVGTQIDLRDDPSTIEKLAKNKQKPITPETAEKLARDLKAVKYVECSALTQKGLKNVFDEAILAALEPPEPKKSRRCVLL

In the case of `COC(=O)c1cccc(NC(=O)c2nn(C)c(=O)c3ccccc23)c1`, the compound was called inactive in test [1], in test [4] and in test [6]. In addition, the fluorescence, percent of control (lower = inhibition) in test [2] is 42.8%. The compound further showed a GTP binding, percent of control in test [3] of 155%. In test [5], this compound had a GTP binding signal, raw median fluorescence (lower = inhibition) (MCF (arbitrary fluorescence units)) of 179.
Regarding `COc1ccc(OCC(=O)Nc2nonc2NC(=O)COc2ccc(OC)cc2)cc1`, the outcome in test [1], in test [4] and in test [6] was inactive. The fluorescence, percent of control (lower = inhibition) in test [2] is 38.2%. Moreover, the GTP binding, percent of control in test [3] was 79.5%. The same compound registered a GTP binding signal, raw median fluorescence (lower = inhibition) (MCF (arbitrary fluorescence units)) in test [5] of 234.
Turning to `COc1ccc(CN2CCN(CCc3ccccc3)C(CCO)C2)c(O)c1` (configuration not stated), the compound was called inactive in test [1], in test [4] and in test [6]. Also, the fluorescence, percent of control (lower = inhibition) in test [2] was determined as 40.6%. The GTP binding, percent of control in test [3] was 82.3%. Also, the GTP binding signal, raw median fluorescence (lower = inhibition) (MCF (arbitrary fluorescence units)) in test [5] was found to be 265.
`C=CCc1ccccc1OCC(O)CN1CCN(C(=O)OCC)CC1` (configuration not stated): the compound was called inactive in test [1], in test [4] and in test [6]. Further, the fluorescence, percent of control (lower = inhibition) in test [2] was 48.3%. The same compound had a GTP binding, percent of control in test [3] of 60.5%. In test [5], this compound showed a GTP binding signal, raw median fluorescence (lower = inhibition) (MCF (arbitrary fluorescence units)) of 194.
In the case of `Cc1cc2ccccn2c1C(=O)c1ccc(NN)c([N+](=O)[O-])c1`, the outcome in test [1], in test [4] and in test [6] was inactive. The fluorescence, percent of control (lower = inhibition) in test [2] came to 35.2%. Also, the GTP binding, percent of control in test [3] was 83.1%. The same compound gave a GTP binding signal, raw median fluorescence (lower = inhibition) (MCF (arbitrary fluorescence units)) in test [5] of 240.
Turning to `Cc1ccc(OCCSc2nc3ccccc3n2CC(=O)O)c(C)c1`, the call in test [1], in test [4] and in test [6] was inactive. The fluorescence, percent of control (lower = inhibition) in test [2] was 55.9%. Besides, the GTP binding, percent of control in test [3] worked out at 85%. Also, in test [5], the GTP binding signal, raw median fluorescence (lower = inhibition) (MCF (arbitrary fluorescence units)) was found to be 29.2.
As for `CCOc1ccc2nc(SCc3ccc(CC(=O)O)cc3)c(C#N)cc2c1`, the compound was classed as inactive in test [1], in test [4] and in test [6]. Also, the fluorescence, percent of control (lower = inhibition) in test [2] stood at 28.4%. This compound also showed a GTP binding, percent of control in test [3] of 73.2%. In test [5], this compound displayed a GTP binding signal, raw median fluorescence (lower = inhibition) (MCF (arbitrary fluorescence units)) of 201.
`O=c1c(/C=N/Nc2ccccc2)c(Sc2nnnn2-c2ccccc2)nc2ccccn12`: the compound was called inactive in test [1], in test [4] and in test [6]. Moreover, the fluorescence, percent of control (lower = inhibition) in test [2] is 107%. Further, the GTP binding, percent of control in test [3] is 114%. In test [5], this compound had a GTP binding signal, raw median fluorescence (lower = inhibition) (MCF (arbitrary fluorescence units)) of 308.
For the compound `CCOc1ccc(C2C(C(=O)O)CCC(=O)N2C2CCCCC2)cc1` (configuration not stated), the compound was classed as inactive in test [1], in test [4] and in test [6]. Also, the fluorescence, percent of control (lower = inhibition) in test [2] turned out to be 23%. The compound further displayed a GTP binding, percent of control in test [3] of 59.8%. The same compound gave a GTP binding signal, raw median fluorescence (lower = inhibition) (MCF (arbitrary fluorescence units)) in test [5] of 178.
On to `O=C(Nc1sc2c(c1C(=O)O)CCCCC2)c1ccccc1`, for which the call in test [1], in test [4] and in test [6] was inactive. In test [2], the fluorescence, percent of control (lower = inhibition) worked out at 29.3%. In addition, in test [3], the GTP binding, percent of control came to 74.3%. The GTP binding signal, raw median fluorescence (lower = inhibition) (MCF (arbitrary fluorescence units)) in test [5] is 201.
With `CC(=O)OC(C(=O)NC1CCCCC1)c1ccc(Cl)cc1` (configuration not stated), the call in test [1], in test [4] and in test [6] was inactive. For the same compound, in test [2], the fluorescence, percent of control (lower = inhibition) amounted to 34.5%. The compound further yielded a GTP binding, percent of control in test [3] of 82.1%. Moreover, the GTP binding signal, raw median fluorescence (lower = inhibition) (MCF (arbitrary fluorescence units)) in test [5] turned out to be 240.
As for `Cc1nnc(SCCN2CCOCC2)c2nn(-c3ccccc3F)c(C)c12`, the compound was classed as inactive in test [1], in test [4] and in test [6]. Moreover, in test [2], the fluorescence, percent of control (lower = inhibition) was found to be 48.5%. In test [3], this compound yielded a GTP binding, percent of control of 61.1%. The compound also returned a GTP binding signal, raw median fluorescence (lower = inhibition) (MCF (arbitrary fluorescence units)) in test [5] of 196.
Regarding `CC(C)(C)NC(=O)CCN(/N=C/c1ccc([N+](=O)[O-])o1)C1=NS(=O)(=O)c2ccccc21`, the result in test [1], in test [4] and in test [6] was inactive. The fluorescence, percent of control (lower = inhibition) in test [2] turned out to be 23.6%. This compound displayed a GTP binding, percent of control in test [3] of 33.1%. The compound also showed a GTP binding signal, raw median fluorescence (lower = inhibition) (MCF (arbitrary fluorescence units)) in test [5] of 86.3.
On to `COc1cc2ccccc2cc1C(=O)NC(=S)Nc1cccc(C(=O)O)c1`, for which the outcome in test [1], in test [4] and in test [6] was inactive. The fluorescence, percent of control (lower = inhibition) in test [2] was 33.8%. Further, the GTP binding, percent of control in test [3] amounted to 83.3%. For the same compound, the GTP binding signal, raw median fluorescence (lower = inhibition) (MCF (arbitrary fluorescence units)) in test [5] amounted to 174.
With `Cc1cccc(OCC(=O)N/N=C/c2ccc3c(c2)OCO3)c1`, the compound was classed as inactive in test [1], in test [4] and in test [6]. For the same compound, the fluorescence, percent of control (lower = inhibition) in test [2] came to 34.8%. Also, in test [3], the GTP binding, percent of control was determined as 89.5%. Besides, the GTP binding signal, raw median fluorescence (lower = inhibition) (MCF (arbitrary fluorescence units)) in test [5] is 256.
Turning to `CCCOc1ccc(C(CC(=O)O)NC(=O)c2sc3ccccc3c2Cl)cc1` (configuration not stated), the compound was called inactive in test [1], in test [4] and in test [6]. Also, the fluorescence, percent of control (lower = inhibition) in test [2] turned out to be 28.6%. In addition, in test [3], the GTP binding, percent of control stood at 78.9%. In test [5], this compound showed a GTP binding signal, raw median fluorescence (lower = inhibition) (MCF (arbitrary fluorescence units)) of 258.
Regarding `CCCc1nc2oc3c(=O)[nH]cnc3c2c2c1CCCC2`, the compound was called inactive in test [1], in test [4] and in test [6]. In test [2], the fluorescence, percent of control (lower = inhibition) was found to be 35.5%. In test [3], this compound gave a GTP binding, percent of control of 79.1%. This compound returned a GTP binding signal, raw median fluorescence (lower = inhibition) (MCF (arbitrary fluorescence units)) in test [5] of 193.
Turning to `Cc1ccc(-n2c(SCc3cc(=O)n4ccsc4n3)nnc2-c2cccnc2)c(C)c1`, the compound was called inactive in test [1], in test [4] and in test [6]. Moreover, the fluorescence, percent of control (lower = inhibition) in test [2] came to 79.6%. Besides, the GTP binding, percent of control in test [3] came to 157%. Further, the GTP binding signal, raw median fluorescence (lower = inhibition) (MCF (arbitrary fluorescence units)) in test [5] turned out to be 178.
Take `Cn1cccc1/C=C1\SC(=S)N(NC(=O)c2ccccc2Cl)C1=O`: the call in test [1], in test [4] and in test [6] was inactive. Besides, in test [2], the fluorescence, percent of control (lower = inhibition) came to 24.6%. For the same compound, the GTP binding, percent of control in test [3] was 62.8%. The compound also displayed a GTP binding signal, raw median fluorescence (lower = inhibition) (MCF (arbitrary fluorescence units)) in test [5] of 178.
With `Cc1nnc2ccc(-c3cccc(NC(=O)c4ccc(Br)o4)c3)nn12`, the compound was called inactive in test [1], in test [4] and in test [6]. The fluorescence, percent of control (lower = inhibition) in test [2] amounted to 34.5%. In test [3], this compound came in with a GTP binding, percent of control of 81.8%. In test [5], the GTP binding signal, raw median fluorescence (lower = inhibition) (MCF (arbitrary fluorescence units)) is 206.
`CC(C)Nc1nnc(SCC(=O)Nc2ccc3c(c2)C(=O)c2ccccc2C3=O)s1`: the compound was classed as inactive in test [1], in test [4] and in test [6]. In test [2], the fluorescence, percent of control (lower = inhibition) came to 43.2%. Further, the GTP binding, percent of control in test [3] was found to be 50.9%. For the same compound, the GTP binding signal, raw median fluorescence (lower = inhibition) (MCF (arbitrary fluorescence units)) in test [5] is 0.
Take `C/C=C/c1ccccc1OCc1ccc(C(=O)O)o1`: the call in test [1], in test [4] and in test [6] was inactive. Further, in test [2], the fluorescence, percent of control (lower = inhibition) worked out at 180%. This compound showed a GTP binding, percent of control in test [3] of 326%. The same compound had a GTP binding signal, raw median fluorescence (lower = inhibition) (MCF (arbitrary fluorescence units)) in test [5] of 420.
For the compound `O=C(O)C1=C[C@H](c2ccc(C(F)(F)F)cc2)C[C@H](OCc2ccc(CO)cc2)O1`, the outcome in test [1], in test [4] and in test [6] was inactive. Further, in test [2], the fluorescence, percent of control (lower = inhibition) was 30.2%. The compound further registered a GTP binding, percent of control in test [3] of 87.2%. Also, the GTP binding signal, raw median fluorescence (lower = inhibition) (MCF (arbitrary fluorescence units)) in test [5] worked out at 246.
Turning to `Cc1ccc(C)c(NC(=S)NNC(=O)c2cc3c(s2)CCC(C)C3)c1` (configuration not stated), the result in test [1], in test [4] and in test [6] was inactive. In addition, in test [2], the fluorescence, percent of control (lower = inhibition) is 49.9%. The GTP binding, percent of control in test [3] was 67.1%. In addition, the GTP binding signal, raw median fluorescence (lower = inhibition) (MCF (arbitrary fluorescence units)) in test [5] is 176.
Take `NS(=O)(=O)c1ccc(CCN2C(=O)/C(=C\c3ccc(Cl)cc3)SC2=S)cc1`: the compound was called inactive in test [1], in test [4] and in test [6]. The fluorescence, percent of control (lower = inhibition) in test [2] is 29%. In test [3], the GTP binding, percent of control is 76.5%. The compound further displayed a GTP binding signal, raw median fluorescence (lower = inhibition) (MCF (arbitrary fluorescence units)) in test [5] of 242.
Turning to `O=S(=O)(Cc1ccccc1)c1ccccc1-c1nnc(-c2ccccc2)o1`, the compound was called inactive in test [1], in test [4] and in test [6]. Moreover, the fluorescence, percent of control (lower = inhibition) in test [2] is 89.9%. The GTP binding, percent of control in test [3] is 166%. Besides, in test [5], the GTP binding signal, raw median fluorescence (lower = inhibition) (MCF (arbitrary fluorescence units)) amounted to 188.
For the compound `COc1ccc(C(=O)O)c(OCc2ccccc2Br)c1`, the compound was called inactive in test [1], in test [4] and in test [6]. Moreover, the fluorescence, percent of control (lower = inhibition) in test [2] was found to be 59.6%. Also, the GTP binding, percent of control in test [3] came to 171%. This compound also showed a GTP binding signal, raw median fluorescence (lower = inhibition) (MCF (arbitrary fluorescence units)) in test [5] of 56.1.
